Source: PubChem BioAssay (EPA / NIEHS)
Inconclusive results are not listed. Active and inactive are the calls of the source. The calls were made as follows: active = hit-call score of the fitted dose curve at least 0.9, where 1 is the maximum; inconclusive = response in the unintended direction; inactive = score below 0.9.

Legend:
[1] = TOX21_p53_BLA_p2_viability: Viability Assessment in the Tox21 HCT-116 p53 Agonism Beta-lactamase Assay, Phase 2 (AID 2283591);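 also: actives lower the ATP signal meaning cytotoxicity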
How it was run: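 Cytotoxicity readout: CellTiter-Glo ATP luminescence, 30 min at room temperature, after the beta-lactamase read. Cells were HCT116 exposed 16 h at 37C to compounds pin-transferred at 217-fold dilution from DMSO stocks.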

[2] = target: Cellular tumor antigen p53 (Homo sapiens) (UniProt P04637); test: TOX21_p53_BLA_p2_ratio: Tox21 HCT-116 p53 Agonism Beta-lactamase Assay, Ratio, Phase 2 (AID 2283592)
How it was run: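 First, HCT116 reporter cells settle for 5 h at 37C. Next, DMSO compound solutions are pinned in (217-fold dilution) and left 16 h. Finally, CCF4-AM substrate is loaded 2 h at room temperature and the 460/530 nm ratio read.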

[3] = TOX21_p53_BLA_p3_viability: Viability Assessment in the Tox21 HCT-116 p53 Agonism Beta-lactamase Assay, Phase 3 (AID 2283593);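 also: cells exposed to compound for 16 h before reading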
How it was run: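 Cellular ATP was quantified by CellTiter-Glo luminescence, read after 30 min at room temperature. Beforehand, HCT116 cells (4000/well) received compound 5 h post-seeding, 217-fold diluted from DMSO, then incubated 16 h at 37C.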

[4] = target: Cellular tumor antigen p53 (Homo sapiens) (UniProt P04637); test: TOX21_p53_BLA_p5_ratio: Tox21 HCT-116 p53 Agonism Beta-lactamase Assay, Ratio, Phase 5 (AID 2283599)
How it was run: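 Beta-lactamase reporter ratio (blue 460 nm over green 530 nm, 405 nm excitation) after 2 h CCF4-AM loading, in HCT-116 cells exposed 16 h at 37 C to compounds pinned at 217-fold dilution. Increases relative to DMSO baseline scored.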

[5] = TOX21_p53_BLA_p5_viability: Viability Assessment in the Tox21 HCT-116 p53 Agonism Beta-lactamase Assay, Phase 5 (AID 2283600)
How it was run: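 Decreased CellTiter-Glo luminescence denotes lost viability. Exposure: 16 h at 37C, 5% CO2, with compounds from DMSO stocks diluted 217-fold in wells of 4000 cells.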

[6] = target: Cellular tumor antigen p53 (Homo sapiens) (UniProt P04637); test: TOX21_p53_BLA_p4_ratio: Tox21 HCT-116 p53 Agonism Beta-lactamase Assay, Ratio, Phase 4 (AID 2283601)
How it was run: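 Signal is the blue/green (460nm/530nm) ratio of cleaved versus uncleaved CCF4-AM substrate, read after 2 h substrate loading. Cells were HCT116 carrying the p53-responsive beta-lactamase reporter, dosed 16 h at 37C, 5% CO2; CellTiter-Glo measured in parallel.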

[7] = TOX21_p53_BLA_p4_viability: Viability Assessment in the Tox21 HCT-116 p53 Agonism Beta-lactamase Assay, Phase 4 (AID 2283597);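 also: hits lower the luminescence signal meaning cytotoxicity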
How it was run: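 4000 HCT116 cells per well; 5 h attachment; compounds from DMSO, 217-fold dilution; 16 h at 37C. Then CCF4-AM, 2 h RT, followed by CellTiter-Glo, 30 min RT, luminescence. Decrease = cytotoxicity.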

PGR (gene 5241) = PGR (gene 5241) (UniProt P06401); test: TOX21_PR_BLA_Followup_Antagonist_ratio: Tox21 HEK293 Progesterone Receptor (PR) Antagonism Beta-lactamase Follow-Up Assay, Ratio (AID 2283934);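 also: PR-UAS-bla HEK293T cells stimulated with 1 nM R5020 agonist for 16 hr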
How it was run: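 Measured in PR-UAS-bla HEK293T cells co-treated with compound and 1 nM promegestone for 16 hr; beta-lactamase ratio read after 2 h FRET substrate loading, with parallel CellTiter-Glo cytotoxicity.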

[8] = TOX21_PR_BLA_Followup_Antagonist_viability: Viability Assessment in the Tox21 HEK293 Progesterone Receptor (PR) Antagonism Beta-lactamase Follow-Up Assay (AID 2283936);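 also: cells exposed to compound with R5020 agonist for 16 h; hits lower the luminescence signal meaning cytotoxicity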
How it was run: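 PR-UAS-bla HEK293T cells in medium with 2% charcoal-stripped FBS were treated with compounds plus R5020 for 16 hr at 37C. After the beta-lactamase read, CellTiter-Glo was added to the same wells and luminescence read after 30 min at room temperature.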

[9] = TOX21_PR_LUC_Followup_Agonist_viability: Viability Assessment in the Tox21 HEK293 Progesterone Receptor (PR) Agonism Luciferase Follow-Up Assay (AID 2283941);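 also: loss of signal means cytotoxicity so actives lower viability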
How it was run: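 Seeding: HEK293-PR-A-luc, 3,000 cells/well, 5 h at 37C. Treatment: compound in DMSO, 16 h, 37C. Read: CellTiter-Glo ATP luminescence, signal loss taken as lower viability.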

Measured: outcome

Sequence of Cellular tumor antigen p53 (Homo sapiens) (P04637 whole entry, looked up): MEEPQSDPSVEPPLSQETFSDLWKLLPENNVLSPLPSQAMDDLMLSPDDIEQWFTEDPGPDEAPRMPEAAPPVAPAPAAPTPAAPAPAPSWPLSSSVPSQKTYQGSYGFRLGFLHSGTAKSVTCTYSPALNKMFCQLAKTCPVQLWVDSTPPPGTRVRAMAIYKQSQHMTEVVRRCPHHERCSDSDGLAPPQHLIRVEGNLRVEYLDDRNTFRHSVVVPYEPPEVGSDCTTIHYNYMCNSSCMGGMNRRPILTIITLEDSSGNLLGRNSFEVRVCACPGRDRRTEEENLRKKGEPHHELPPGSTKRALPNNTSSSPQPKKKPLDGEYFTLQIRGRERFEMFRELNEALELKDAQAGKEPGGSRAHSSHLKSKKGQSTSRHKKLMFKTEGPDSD
Sequence of PGR (gene 5241) (P06401 whole entry, looked up): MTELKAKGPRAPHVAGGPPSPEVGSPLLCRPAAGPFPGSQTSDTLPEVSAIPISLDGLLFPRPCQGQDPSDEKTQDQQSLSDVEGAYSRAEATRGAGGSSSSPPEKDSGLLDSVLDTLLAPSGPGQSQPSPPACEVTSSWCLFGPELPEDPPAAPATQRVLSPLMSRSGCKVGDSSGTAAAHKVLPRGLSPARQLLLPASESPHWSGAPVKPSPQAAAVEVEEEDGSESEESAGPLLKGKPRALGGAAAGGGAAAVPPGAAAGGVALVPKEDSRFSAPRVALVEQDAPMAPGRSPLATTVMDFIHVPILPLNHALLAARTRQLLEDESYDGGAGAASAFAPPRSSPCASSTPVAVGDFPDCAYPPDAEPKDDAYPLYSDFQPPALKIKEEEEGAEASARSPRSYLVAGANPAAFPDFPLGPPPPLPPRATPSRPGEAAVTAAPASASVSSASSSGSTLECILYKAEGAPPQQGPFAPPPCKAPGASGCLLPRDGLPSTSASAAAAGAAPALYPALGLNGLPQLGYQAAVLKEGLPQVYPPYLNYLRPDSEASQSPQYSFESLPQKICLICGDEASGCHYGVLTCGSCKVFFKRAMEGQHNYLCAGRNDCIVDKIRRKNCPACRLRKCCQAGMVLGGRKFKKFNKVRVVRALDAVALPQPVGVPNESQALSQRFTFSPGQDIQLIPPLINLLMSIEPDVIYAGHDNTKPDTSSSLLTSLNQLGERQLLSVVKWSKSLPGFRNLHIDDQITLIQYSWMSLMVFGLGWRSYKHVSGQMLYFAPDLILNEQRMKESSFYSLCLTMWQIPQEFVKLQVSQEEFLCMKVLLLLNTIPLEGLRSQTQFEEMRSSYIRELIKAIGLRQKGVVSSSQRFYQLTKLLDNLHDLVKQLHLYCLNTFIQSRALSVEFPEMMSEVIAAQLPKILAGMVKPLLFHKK

O=C(Cl)OCc1ccccc1
inactive: [1] | [2] | [3] | [4] | [5] | [6]

Oc1ccc(Cl)c(Cl)c1
not listed: PGR (gene 5241) | [8] | [9]
inactive: all other assays above

ClCC(Br)CBr (centres undefined)
inactive: [1] | [2] | [3] | [7] | [5]

CCN(CC)C(=O)[C@@H]1C=C2c3cccc4[nH]cc(c34)C[C@H]2N(C)C1
not listed: PGR (gene 5241) | [8] | [9]
inactive: all other assays above

c1ccc(C2CC2)c(OCC2=NCCN2)c1
not listed: PGR (gene 5241) | [8] | [9]
inactive: all other assays above

COC(=O)C(C)N(C(=O)c1ccco1)c1c(C)cccc1C (centres undefined)
inactive: [1] | [2] | [3] | [7] | [4]

COc1cc(C[C@@H](C)N)c(OC)cc1Br
inactive: [1] | [2] | [3] | [7] | [5]

CCC1(c2ccccc2)CCC(=O)NC1=O (centres undefined)
inactive: [1] | [2] | [3] | [4] | [5]

C[C@]12CC[C@H]3[C@@H](CCC4=CC(=O)CC[C@@H]43)[C@@H]1CC[C@@H]2O
not listed: [5] | [6]
inactive: all other assays above

COc1cc(CC(C)N)c(OC)cc1Br (centres undefined)
not listed: PGR (gene 5241) | [8] | [9]
inactive: all other assays above

O=c1c2ccccc2[se]n1-c1ccccc1
inactive: [1] | [2] | [3] | [7] | [4] | [6]

C=CC(=O)OCC(C)C
inactive: [1] | [2] | [3] | [4] | [5] | [6]

COC1=CC(=O)O[C@@H](CCc2ccccc2)C1
not listed: PGR (gene 5241) | [8] | [9]
inactive: all other assays above

CCCC[P+](CC)(CCCC)CCCC (tested in a mixture with another compound)
inactive: [1] | [2] | [3] | [7] | [4] | [6]

O=C(NCc1cccnc1)Nc1ccc([N+](=O)[O-])cc1
not listed: PGR (gene 5241) | [8] | [9]
inactive: all other assays above

Cc1nnc2n1-c1ccc(Cl)cc1C(c1ccccc1Cl)=NC2
inactive: [1] | [2] | [3] | [7] | [5]

CCN(CC)CCOC(=O)C(O)(c1ccccc1)c1ccccc1
inactive: [1] | [2] | [3] | [4] | [5]
